Measurements from PubChem BioAssay (EPA / NIEHS).
“And” between values parts separate entries of the source, which are not always exact repeats. Equal values may be shown once. Some compounds were tested as several samples or in several runs, with calls that do not always agree. The source made the active and inactive calls. How the source made its calls: active means hit-call score of the fitted dose curve at least 0.9, where 1 is the maximum; inactive means score below 0.9.

Experiments:
Details in all cases: mRNA level, 48 h; actives raise or lower the signal
CYP2C9 (gene 1559) = experiment: LTEA_HepaRG_CYP2C9: Life Technologies and Expression Analysis (LTEA) Assay for CYP2C9 using HepaRG (AID 2283484)
In short: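 HepaRG, 48 h dosing, 8-pt half-log series, top 100 uM, 0.5% DMSO vehicle. Read-out: CYP2C9 transcript by TaqMan qRT-PCR, housekeeping-normalized (ACTB/GAPDH/POLR2A). Gain or loss fitted vs DMSO baseline.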

CYP2E1 (gene 1571) = experiment: LTEA_HepaRG_CYP2E1: Life Technologies and Expression Analysis (LTEA) Assay for CYP2E1 using HepaRG (AID 2283485)
In short: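 CYP2E1 transcript was measured by TaqMan qRT-PCR in human HepaRG cultures after 48 h chemical exposure (top 100 uM, half-log steps, 0.5% DMSO vehicle). Housekeeping-gene normalization; gain or loss fitted relative to DMSO baseline.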

CYP4A11 (gene 1579) = experiment: LTEA_HepaRG_CYP4A11: Life Technologies and Expression Analysis (LTEA) Assay for CYP4A11 using HepaRG (AID 2283486)
In short: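 Readout is CYP4A11 transcript level by qRT-PCR, normalized to three housekeeping genes and fitted bidirectionally against 0.5% DMSO. Human HepaRG cells were treated 48 h, in duplicate, with an 8-point half-log series topping at 100 uM.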

[1] = read-out: Cytochrome P450 3A4 (Homo sapiens) (UniProt P08684); experiment: LTEA_HepaRG_CYP3A4: Life Technologies and Expression Analysis (LTEA) Assay for CYP3A4 using HepaRG (AID 2283487)
In short: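 Differentiated HepaRG cells, plated 48 h, then dosed 48 h in serum-free induction medium with 0.5% DMSO, 8 half-log concentrations up to 100 uM, duplicate. CYP3A4 mRNA by qRT-PCR, normalized to ACTB/GAPDH/POLR2A; bidirectional fit versus DMSO.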

[2] = read-out: DNA damage-inducible transcript 3 (DDIT3), DDIT3 (gene 1649); experiment: LTEA_HepaRG_DDIT3: Life Technologies and Expression Analysis (LTEA) Assay for DNA damage-inducible transcript 3 (DDIT3) using HepaRG (AID 2283488)
In short: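 qRT-PCR readout (Fluidigm TaqMan), housekeeping-normalized to ACTB, GAPDH, POLR2A. HepaRG cells, 48 h exposure, 8-point half-log series from 100 uM in 0.5% DMSO, duplicates. Gain or loss of signal fitted against DMSO baseline.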

[3] = read-out: Pro-epidermal growth factor (Homo sapiens) (UniProt P01133); experiment: LTEA_HepaRG_EGF: Life Technologies and Expression Analysis (LTEA) Assay for Epidermal growth factor (EGF) using HepaRG (AID 2283489)
In short: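 EGF transcript measured by Fluidigm TaqMan qRT-PCR with three housekeeping genes for normalization, 48 h after dosing HepaRG cultures in duplicate (top 100 uM, half-log steps, 0.5% DMSO vehicle). Gain or loss relative to DMSO fitted.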

[4] = read-out: Early growth response protein 1 (EGR1) transcription factor, EGR1 (gene 1958); experiment: LTEA_HepaRG_EGR1: Life Technologies and Expression Analysis (LTEA) Assay for Early growth response protein 1 (EGR1) transcription factor using HepaRG (AID 2283490)
In short: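 HepaRG, 48 h exposure, 8-pt half-log series from 100 uM, 0.5% DMSO vehicle; EGR1 transcript by TaqMan qRT-PCR (Fluidigm array), housekeeping-normalized; bidirectional fit relative to DMSO baseline.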

[5] = read-out: Ezrin (EZR), EZR (gene 7430); experiment: LTEA_HepaRG_EZR: Life Technologies and Expression Analysis (LTEA) Assay for Ezrin (EZR) using HepaRG (AID 2283491)
In short: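 EZR transcript levels came from Fluidigm qRT-PCR and were normalized to three housekeeping genes after 48 h chemical exposure of HepaRG cells. Dosing used an 8-point half-log series with a 100 uM top concentration in 0.5% DMSO, tested in duplicate; both directions were fitted versus vehicle.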

[6] = read-out: Cytochrome P450 3A7 (Homo sapiens) (UniProt P24462); experiment: LTEA_HepaRG_CYP3A7: Life Technologies and Expression Analysis (LTEA) Assay for CYP3A7 using HepaRG (AID 2283492)
In short: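 CYP3A7 transcript measured by qRT-PCR (ACTB, GAPDH, POLR2A normalization) after 48 h chemical exposure of HepaRG cells in duplicate. Eight half-log concentrations, maximum 100 uM, 0.5% DMSO vehicle; bidirectional curve fitting against DMSO baseline.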

CYP3A5 (gene 1577) = experiment: LTEA_HepaRG_CYP3A5: Life Technologies and Expression Analysis (LTEA) Assay for CYP3A5 using HepaRG (AID 2283493)
In short: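 qRT-PCR read-out: CYP3A5 transcript in HepaRG lysates, housekeeping-normalized (ACTB/GAPDH/POLR2A), fitted bidirectionally against 0.5% DMSO baseline. Exposure 48 h, eight half-log concentrations up to 100 uM, duplicates.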

Measured: AC50

Cytochrome P450 3A7 (Homo sapiens), sequence (P24462 whole entry, looked up): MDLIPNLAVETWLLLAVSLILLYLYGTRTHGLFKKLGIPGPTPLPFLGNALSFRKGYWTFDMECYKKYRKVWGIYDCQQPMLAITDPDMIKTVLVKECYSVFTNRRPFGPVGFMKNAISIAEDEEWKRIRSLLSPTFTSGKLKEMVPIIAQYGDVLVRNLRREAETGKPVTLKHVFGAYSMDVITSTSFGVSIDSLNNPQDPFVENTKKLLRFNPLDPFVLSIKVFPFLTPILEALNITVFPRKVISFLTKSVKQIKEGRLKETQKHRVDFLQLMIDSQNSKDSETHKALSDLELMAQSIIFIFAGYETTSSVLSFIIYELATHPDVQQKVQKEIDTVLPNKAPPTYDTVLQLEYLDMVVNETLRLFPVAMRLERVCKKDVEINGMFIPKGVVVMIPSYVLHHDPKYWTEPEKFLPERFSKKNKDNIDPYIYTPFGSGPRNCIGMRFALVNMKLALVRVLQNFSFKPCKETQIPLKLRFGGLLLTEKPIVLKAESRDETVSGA
Cytochrome P450 3A4 (Homo sapiens), sequence (P08684 whole entry, looked up): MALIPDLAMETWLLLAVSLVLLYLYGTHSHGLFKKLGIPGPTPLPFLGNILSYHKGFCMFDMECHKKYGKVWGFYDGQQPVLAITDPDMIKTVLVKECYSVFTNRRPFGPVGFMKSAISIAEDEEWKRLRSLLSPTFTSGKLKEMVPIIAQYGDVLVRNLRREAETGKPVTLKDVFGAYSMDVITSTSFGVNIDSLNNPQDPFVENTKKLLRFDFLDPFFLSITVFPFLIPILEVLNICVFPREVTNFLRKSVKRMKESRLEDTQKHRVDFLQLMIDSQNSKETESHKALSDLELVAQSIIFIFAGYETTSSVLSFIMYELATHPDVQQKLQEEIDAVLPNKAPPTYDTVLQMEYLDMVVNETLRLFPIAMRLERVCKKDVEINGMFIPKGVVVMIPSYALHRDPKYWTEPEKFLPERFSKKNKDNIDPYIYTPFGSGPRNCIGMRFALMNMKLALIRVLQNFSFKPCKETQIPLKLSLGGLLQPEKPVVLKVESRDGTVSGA

N#CC(CCc1ccc(Cl)cc1)(Cn1cncn1)c1ccccc1 (stereo unspecified)
active: CYP2C9 (gene 1559) 59.8 µM | CYP2E1 (gene 1571) 27.3 µM | CYP4A11 (gene 1579) 38.8 µM | [1] 85.9 µM | [2] 34.8 µM | [4] 79.3 µM | [5] 50 µM | [6] 11.7 µM
inactive: [3] | CYP3A5 (gene 1577)

COC(=O)C=C(C)OP(=O)(OC)OC
inactive: CYP2C9 (gene 1559) | CYP2E1 (gene 1571) | CYP4A11 (gene 1579) | [1] | [2] | [3] | [5] | [6] | CYP3A5 (gene 1577)
active: [4] 50 µM

CCc1nn(C)c(C(=O)NCc2ccc(C(C)(C)C)cc2)c1Cl
inactive: [5]
active: CYP2C9 (gene 1559) 5.99 µM | CYP2E1 (gene 1571) 0.507 µM | CYP4A11 (gene 1579) 0.393 µM | [1] 13.3 µM | [2] 0.738 µM | [3] 50 µM | [4] 50 µM | [6] 0.35 µM | CYP3A5 (gene 1577) 88.9 µM

O=C(O)COc1nc(Cl)c(Cl)cc1Cl
inactive: CYP2C9 (gene 1559) | CYP2E1 (gene 1571) | CYP4A11 (gene 1579) | [1] | [2] | [3] | [4] | [5] | CYP3A5 (gene 1577)

C=CCC1=C(C)[C@@H](OC(=O)[C@@H]2[C@@H](C=C(C)C)C2(C)C)CC1=O
inactive: CYP2C9 (gene 1559) | [1] | [2] | [3] | [4] | [5] | [6] | CYP3A5 (gene 1577)
active: CYP2E1 (gene 1571) 62.1 µM | CYP4A11 (gene 1579) 88.3 µM

CCCC1COC(Cn2cncn2)(c2ccc(Cl)cc2Cl)O1 (stereo unspecified)
inactive: [3] | [4] | [5] | CYP3A5 (gene 1577)
active: CYP2C9 (gene 1559) 34.8 µM | CYP2E1 (gene 1571) 13.5 µM | CYP4A11 (gene 1579) 34.7 µM | [2] 30.7 µM | [6] 29.5 µM

COc1ccc(C(c2ccc(OC)cc2)C(Cl)(Cl)Cl)cc1
active: CYP2E1 (gene 1571) 66 µM | CYP4A11 (gene 1579) 79 µM | [2] 75 µM | [4] 73 µM | [5] 79.8 µM
inactive: CYP2C9 (gene 1559) | [3] | [6] | CYP3A5 (gene 1577)

CCOc1cc(Oc2ccc(C(F)(F)F)cc2Cl)ccc1[N+](=O)[O-]
inactive: [4] | [5] | CYP3A5 (gene 1577)
active: CYP2C9 (gene 1559) 35.7 µM | CYP2E1 (gene 1571) 24.8 µM | CYP4A11 (gene 1579) 41.6 µM | [1] 12.2 µM | [2] 78 µM | [3] 10.5 µM | [6] 75.8 µM

CO/C=C(/C(=O)OC)c1ccccc1Oc1cc(Oc2ccccc2C#N)ncn1
active: CYP2C9 (gene 1559) 79.1 µM and 79 µM and 93.4 µM | CYP2E1 (gene 1571) 34.6 µM and 50 µM and 33.2 µM | CYP4A11 (gene 1579) 66.4 µM and 68.3 µM and 40.2 µM | [2] 77.9 µM and 94.2 µM and 77.2 µM | [4] 13 µM and 13.3 µM | CYP3A5 (gene 1577) 62.6 µM and 35.6 µM
inactive: [3] | [4] | [5] | [6] | CYP3A5 (gene 1577)

CCNc1nc(Cl)nc(NCC)n1
inactive: CYP2C9 (gene 1559) | CYP2E1 (gene 1571) | CYP4A11 (gene 1579) | [1] | [2] | [3] | [4] | [5] | [6] | CYP3A5 (gene 1577)

O=C(Nc1ccccc1)Nc1ccnc(Cl)c1
inactive: [2] | [3] | [6]
active: CYP2C9 (gene 1559) 75.6 µM | CYP2E1 (gene 1571) 25.4 µM | CYP4A11 (gene 1579) 36.6 µM | [1] 70.8 µM | [4] 84.6 µM | [5] 79.5 µM | CYP3A5 (gene 1577) 49.1 µM

CC(C)Oc1cc(-n2nc(C(C)(C)C)oc2=O)c(Cl)cc1Cl
inactive: [3] | [4] | [5] | [6] | CYP3A5 (gene 1577)
active: CYP2C9 (gene 1559) 82.3 µM | CYP2E1 (gene 1571) 30.8 µM | CYP4A11 (gene 1579) 45.6 µM | [1] 1.04 µM | [2] 77.7 µM

CCOC(=O)CC(SP(=S)(OC)OC)C(=O)OCC (stereo unspecified)
inactive: CYP2C9 (gene 1559) | CYP2E1 (gene 1571) | CYP4A11 (gene 1579) | [1] | [2] | [3] | [4] | [5] | [6] | CYP3A5 (gene 1577)

N#Cc1nn(-c2c(Cl)cc(C(F)(F)F)cc2Cl)c(N)c1S(=O)C(F)(F)F (stereo unspecified)
active: CYP2C9 (gene 1559) 34.9 µM | CYP2E1 (gene 1571) 12.9 µM | CYP4A11 (gene 1579) 24.6 µM | [1] 32.6 µM | [2] 30.2 µM | [4] 13.2 µM | [5] 29.3 µM
inactive: CYP3A5 (gene 1577)

CCCCNC(=O)OCC#CI
active: CYP2C9 (gene 1559) 21.5 µM | [6] 50 µM
inactive: CYP2E1 (gene 1571) | CYP4A11 (gene 1579) | [1] | [2] | [3] | [4] | [5] | CYP3A5 (gene 1577)

CCOC(=O)C(Cl)Cc1cc(-n2nc(C)n(C(F)F)c2=O)c(F)cc1Cl (stereo unspecified)
active: CYP2C9 (gene 1559) 25.5 µM | [1] 18.7 µM | [6] 34.3 µM
inactive: CYP2E1 (gene 1571) | CYP4A11 (gene 1579) | [2] | [3] | [4] | [5] | CYP3A5 (gene 1577)
